This note sets out measurements from PubChem BioAssay (NCI).

Common to all, as to assay: NCI-60 one-dose screen, 48 h (100 = growth as untreated, 0 = no growth, -100 = all killed)
For experiment [1], the system named is SR leukemia. Particulars: 10 µM unless noted.
For experiment [2], the system named is RPMI-8226 leukemia. The note with it: 10 µM unless noted.
In experiment [3] the test system is OVCAR-8 ovarian. The note with it: 10 µM unless noted.
In experiment [4] the test system is OVCAR-5 ovarian. Particulars: 10 µM unless noted.
Experiment [5] deals with OVCAR-4 ovarian. The note with it: 10 µM unless noted.
For experiment [6], the system named is SK-OV-3 ovarian. Particulars: 10 µM unless noted.
Experiment [7] has as its system IGROV1 ovarian. Particulars: 10 µM unless noted.
For experiment [8], the system named is OVCAR-3 ovarian. Particulars: 10 µM unless noted.
Experiment [9] deals with HS 578T breast. Particulars: 10 µM.
For experiment [10], the system named is NCI/ADR-RES ovarian. Particulars: 10 µM unless noted.
Experiment [11] concerns T-47D breast. Particulars: 10 µM unless noted.
Experiment [12] has as its system BT-549 breast. The note with it: 10 µM unless noted.
For experiment [13], the system named is MDA-MB-435 melanoma. The note with it: 10 µM unless noted.
Experiment [14] relates to SW-620 colon. The note with it: 10 µM unless noted.
The subject of experiment [15] is MCF7 breast. The note with it: 10 µM unless noted.
In experiment [16] the test system is HCT-116 colon. The note with it: 10 µM unless noted.
For experiment [17], the system named is HCC-2998 colon. Particulars: 10 µM unless noted.
For experiment [18], the system named is KM12 colon. Particulars: 10 µM unless noted.

The panel holds about 83,000 compounds, 20% with a hit somewhere; the sample as a whole holds those more often.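 In brief: 96-well plates, 48 h treatment, single concentration, percent growth endpoint.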 A number with no mark means an inactive call. Calls of active or inactive are those of the source. Rule for the calls: active = growth percent below 10; inactive = the rest.

As to `COc1ccc(-c2nn(-c3cccc(Cl)c3)cc2/C=C2\C(=N)N(c3ccccc3)N=C2N)cc1`, the growth is 17.9% in experiment [1]; 47.3% in experiment [2]; 42.3% in [3]; 39.8% in experiment [4]; 71.6% in experiment [5]; 91.3% in [6]. Also, the growth was 27.9% in experiment [7]; 38.8% in experiment [8]; 82.1% in [9]; 34.7% in experiment [10]; 28.6% in [11]; 101% in experiment [12]. For the same molecule, the growth in experiment [13] is 31.3%; in experiment [14], 32.5%; in experiment [15], 26.6%; in experiment [16], 51.3%; in [17], 0.0499% (active).
As for `C/C(=N\NC(=S)Nc1ccccc1)c1ccccn1`, the growth in experiment [1] was 13.7%; in experiment [2] it was 33.5%; in experiment [3] it was 11.8%; in [4], 35.6%; in experiment [5], 33.5%; in experiment [6] it was 40%. The growth in experiment [7] is 15.7%; in experiment [8], 9.49% (active); in experiment [9], 64.1%; in [10] it was 17.2%; in experiment [11], 28.7%; in [12] it was 40.2%. Besides, the growth is 59.6% in [13]; 35% in experiment [14]; 18.7% in [15]; 6.94% (active) in experiment [16]; 48.1% in experiment [17].
With `CCSc1ccc([C@@H]2[C@@H](O)C(=O)N2c2cc(OC)c(OC)c(OC)c2)cc1`, the growth in experiment [1] is 11.7%; in experiment [2], 8.48% (active); in [3], 16.1%; in experiment [4], 54.8%; in experiment [5], 41.7%; in experiment [6] it was 39.1%. For the same molecule, the growth in experiment [7] is 32.5%; in experiment [8], -3.92% (active); in experiment [9], 46.5%; in experiment [10], 8.62% (active); in experiment [11], 76.6%; in experiment [12] it was 9.68% (active). The growth was -32.4% (active) in experiment [13]; 22.3% in experiment [14]; 20.1% in experiment [15]; 2.13% (active) in experiment [16]; 29.6% in experiment [17]; 11.3% in [18].
As for `CCCCn1c(C)nc2cc(Nc3nc(Cl)nc4nc[nH]c34)ccc21`, the growth is 66.7% in [1]; 65.4% in [2]; 84.2% in [3]; 80.6% in experiment [4]; 78.9% in experiment [5]; 80% in experiment [6]. The growth in experiment [7] is 70.7%; in experiment [8], 91.6%; in [9] it was 52.7%; in experiment [10], 94%; in experiment [11], 39.3%; in [12] it was 72.3%. Besides, the growth in experiment [13] was 90.1%; in [14], 90.4%; in [15], 75.4%; in experiment [16], 83.6%; in experiment [17], 102%.
On to `CCCCNCC(O)c1cc(-c2ccc(C(F)(F)F)cc2)nc(-c2ccc(C(F)(F)F)cc2)c1` (stereo not drawn), for which the growth in experiment [1] was -63.7% (active); in experiment [2], -49.9% (active); in experiment [3], -71.1% (active); in experiment [4] it was -74.9% (active); in [5], -93.9% (active); in experiment [6], -75.8% (active). Besides, the growth in experiment [7] was -59.7% (active); in [8] it was -90.8% (active); in [9], -57.8% (active); in experiment [10], -53.9% (active); in experiment [11] it was -80.3% (active); in experiment [12], -31.2% (active). In addition, the growth in [13] was -68.6% (active); in experiment [14] it was -82.1% (active); in [15], -84.8% (active); in experiment [16] it was -88.5% (active); in experiment [17], -75.8% (active); in experiment [18] it was -89.2% (active).
Take `Nc1nc(N)c2cc(CNc3ccc(Cl)c(Cl)c3)ccc2n1`: the growth in experiment [1] is -55.1% (active); in [2], -31.5% (active); in experiment [3], -1.81% (active); in experiment [4], 48.4%; in [5], 49.8%; in experiment [6], 49.9%. For the same molecule, the growth in experiment [7] was 15.9%; in [8], 12.1%; in experiment [9], 28.8%; in experiment [10], 28.3%; in experiment [11], -52.6% (active); in [12], 59.1%. The growth in [13] was -1.48% (active); in experiment [14], -80.3% (active); in experiment [15] it was -74.8% (active); in experiment [16], -88.8% (active); in [17], -70.3% (active); in [18], -15.9% (active).
Consider `Fc1ccc2nc(-c3ccc(-c4noc(-c5ccc(Cl)cc5)n4)cc3)[nH]c2c1`, for which the growth in [1] was 95.6%; in experiment [2], 106%; in experiment [3] it was 108%; in experiment [4], 113%; in experiment [5] it was 114%; in experiment [6], 113%. The growth in [7] is 115%; in experiment [8], 105%; in experiment [9], 108%; in experiment [10] it was 100%; in [11] it was 92.9%; in experiment [12] it was 93.9%. Besides, the growth was 105% in experiment [13]; 107% in experiment [14]; 105% in experiment [15]; 95.6% in experiment [16]; 106% in experiment [17]; 93.1% in [18].
For `O=C(/C=C/c1cccc([N+](=O)[O-])c1)c1ccc(Nc2nc(N3CCCCC3)nc(N3CCCCC3)n2)cc1`, the growth in experiment [1] was 90.6%; in [2], 7.95% (active); in experiment [3] it was 95.2%; in experiment [4], 110%; in [5], 97.6%; in experiment [6], 97.4%. For the same molecule, the growth in [7] is 88.1%; in [8], 91.5%; in [9] it was 103%; in experiment [10], 103%; in experiment [11] it was 78.6%; in [12] it was 91.8%. Moreover, the growth in experiment [13] is -11.7% (active); in [14], 94.2%; in [15] it was 19.4%; in experiment [16] it was -34.5% (active); in experiment [17], 81.8%.
For the molecule `COc1cc(/C=C/C(=O)c2c(C)nc3ccccc3c2C)ccc1OCCCOc1cc2c(cc1OC)C(=O)N1CCC[C@H]1C=N2`, the growth is -34.3% (active) in experiment [1]; -22.6% (active) in experiment [2]; 12.3% in experiment [3]; -23.1% (active) in experiment [4]; -10.9% (active) in experiment [5]; -9.97% (active) in [6]. Moreover, the growth in experiment [7] was -61.7% (active); in [8] it was -86.9% (active); in [9], -2.33% (active); in [10] it was 13.9%; in experiment [11], -38.8% (active); in experiment [12], -94.2% (active). Moreover, the growth is -60.8% (active) in [13]; -67.6% (active) in [14]; -51.3% (active) in [15]; -35.8% (active) in experiment [16]; -69.3% (active) in [17]; -54.2% (active) in [18].
